From PubChem BioAssay (EPA / NIEHS)
Results filed as inconclusive are left out. The source made the active and inactive calls. The calls were made as follows, unless noted: active = hit-call score of the fitted dose curve at least 0.9, where 1 is the maximum; inactive = score below 0.9.

Key:
[1] = CCTE_Harrill_HTTr_Apoptosis_MCF7: CCTE's 6-hour Apoptosis Assessment for the High-Throughput Transcriptomics (HTTr) Platform, in MCF-7 cells cultured in DMEM + 10% fetal bovine serum, Harrill Lab (AID 2284011)
In short: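 High-content imaging of CellEvent Caspase 3/7 Green signal follows a six-hour exposure, with eight concentrations per chemical. MCF-7 cells grown in DMEM plus 10% fetal bovine serum; activity fitted in both directions against DMSO.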

[2] = CCTE_Harrill_HTTr_CellCount_MCF7: CCTE's Cell Proliferation Assessment for the High-Throughput Transcriptomics (HTTr) Platform, Harrill Lab (AID 2284012; active = hit-call score of the fitted dose curve at least 0.9, where 1 is the maximum;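 also: cells exposed to compound for six hours; intended direction is loss of nuclei count meaning fewer cells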)
In short: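 Cell count served as viability reporter: loss of Hoechst-stained nuclei, counted by high content imaging, marks decreased growth or survival. Exposure was 6 h in MCF-7 cells across eight concentrations, with DMSO as baseline.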

[3] = CCTE_Shafer_MEA_acute_burst_number: CCTE's Neural Acute Assay for Single-Electrode Bursts, Shafer Lab (AID 2284013)
In short: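 Primary rat cortical neurons on 16-electrode MEA wells, DIV 13 or 15, exposed to compound (0.03-40 uM; ≥3 wells); 40-min recordings at 37 C before and after treatment. Burst count expressed as percent change from baseline, DMSO as negative control.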

[4] = CCTE_Shafer_MEA_acute_burst_duration_mean: CCTE's Neural Acute Assay for Mean Burst Duration, Shafer Lab (AID 2284014);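 also: hits are decreases in mean burst duration relative to DMSO controls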
In short: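 Mean burst duration was compared between a 40 min baseline and a 40 min recording in the presence of compound (0.03-40 uM, 37 C), giving percent change per well. Cultures were rat cortical neurons at DIV 13 or 15; wells needed ≥10 active electrodes.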

[5] = CCTE_Shafer_MEA_acute_per_burst_spike_number_mean: CCTE's Neural Acute Assay for Average Number of Spikes Per Burst, Shafer Lab (AID 2284015);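 also: hits are decreases in mean spikes per burst versus baseline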
In short: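 We recorded spontaneous network firing of rat cortical neurons for 40 min before and 40 min during exposure to compound at 0.03-40 uM, at 37 C. Spikes were detected adaptively at 8x rms noise, and the change in average spikes per burst was fitted against DMSO.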

[6] = CCTE_Shafer_MEA_acute_interburst_interval_mean: CCTE's Neural Acute Assay for Mean Interburst Interval, Shafer Lab (AID 2284016);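 also: percent change of mean interburst interval versus each well's own pre-dose baseline; curves fitted for decrease in interburst interval relative to DMSO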
In short: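 MEA recording of spontaneous network bursting in primary rat cortical cultures; mean interburst interval was compared before and after a 40-min compound exposure (0.03-40 uM) and expressed as percent change, relative to DMSO.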

[7] = CCTE_Shafer_MEA_acute_burst_percentage_mean: CCTE's Neural Acute Assay for Percentage of Spikes in a Burst, Shafer Lab (AID 2284017);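 as to AC50: curve fitted for loss of signal so potency reflects decreased burst percentage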
In short: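 Compounds were tested at 0.03-40 uM on primary rat cortical neuron networks grown over microelectrodes, with at least three wells per compound. Spontaneous firing was recorded for 40 min before and 40 min after dosing, and the change in burst percentage was computed per well.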

[8] = CCTE_Shafer_MEA_acute_burst_percentage_std: CCTE's Neural Acute Assay for Standard Deviation of Burst Percentage, Shafer Lab (AID 2284018);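 also: fitted in the negative direction so actives lower burst percentage SD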
In short: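 Value is percent change from baseline in the across-electrode SD of spikes-in-bursts percentage, wells with >/= 10 active electrodes. Acute 40-min exposure to 0.03-40 uM on DIV 13 or 15 rat cortical cultures, recorded at 37 C after 40-min baseline.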

[9] = CCTE_Shafer_MEA_acute_per_network_burst_spike_number_mean: CCTE's Neural Acute Assay for Average Number of Spikes in a Network Burst, Shafer Lab (AID 2284019)
In short: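 Percent change from baseline in mean spikes per network burst, spikes detected at 8x rms noise. Each compound at 0.03-40 uM in at least three wells of rat cortical cultures, recorded 40 min before and 40 min during exposure.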

[10] = CCTE_Shafer_MEA_acute_per_network_burst_spike_number_std: CCTE's Neural Acute Assay for Standard Deviation of Number of Spikes in a Network Burst, Shafer Lab (AID 2284020);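 also: fitted for decrease in spike-number SD versus DMSO so actives lower it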
In short: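 Endpoint: percent change from 40 min baseline in standard deviation of spikes per network burst, after 40 min compound exposure (0.03-40 uM, 37 C). Cortical rat neurons on MEA at DIV 13 or 15; spikes detected at 8x rms noise, 300-5000 Hz band-pass.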

[11] = CCTE_Shafer_MEA_acute_per_network_burst_electrodes_number_mean: CCTE's Neural Acute Assay for Mean Number of Electrodes in a Network Burst, Shafer Lab (AID 2284021);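 also: curves fitted for decreases only so hits reduce electrodes per burst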
In short: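 Percent change from baseline was computed as mean electrode count per network burst, comparing 40 min recordings before and during compound (0.03-40 uM) exposure. Cultures were rat cortical neurons at DIV 13 or 15, recorded on MEAs at 37 C with an adaptive 8x rms threshold.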

[12] = CCTE_Shafer_MEA_acute_network_burst_percentage: CCTE's Neural Acute Assay for Percentage of Network Bursts, Shafer Lab (AID 2284022);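 also: curves fitted for loss so actives lower network burst percentage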
In short: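 Network burst percentage (spikes in network bursts divided by total spikes) recorded at 37 C over 40 min baseline and 40 min after compound, 0.03-40 uM, in rat cortical cultures at DIV 13 or 15. Analysed as percent change from baseline versus DMSO.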

[13] = CCTE_Shafer_MEA_acute_cross_correlation_area: CCTE's Neural Acute Assay for Area of Cross Correlation, Shafer Lab (AID 2284024);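 also: area under pooled inter-electrode spike cross-correlation near zero lag as percent change from own baseline; curves fitted for loss of cross-correlation area so actives lower synchrony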
In short: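 Percent change in well-wide cross-correlation area (window around zero lag) between 40 min baseline and 40 min post-compound recordings, 37 C; rat cortical cultures on MEA at DIV 13 or 15, dosed 0.03-40 uM, wells needing >/= 10 active electrodes.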

[14] = CCTE_Shafer_MEA_acute_cross_correlation_HWHM: CCTE's Neural Acute Assay for Cross Correlation at Half Width at Half Maximum, Shafer Lab (AID 2284026);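 also: percent change per well from pre-dose baseline in spike cross-correlogram half width; hits are a decrease in cross-correlogram half width relative to DMSO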
In short: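 Per-well percent change in cross-correlogram half width at half maximum, derived from 40-min recordings before and after compound (0.03-40 uM) at 37 C. Cultures were rat cortical neurons, DIV 13 or 15, with adaptive spike detection at 8x rms.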

[15] = CCTE_Shafer_MEA_acute_synchrony_index: CCTE's Neural Acute Assay for Synchrony, Shafer Lab (AID 2284027);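 also: network synchrony index of spontaneous spiking in primary rat cortical neurons on MEAs; fitted for loss of signal so actives lower synchrony relative to DMSO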
In short: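 Plates equilibrated 20 min at 37 C, baseline recorded 40 min, compound (0.03-40 uM) added, then 40 min more recorded. Cells: primary rat cortical neurons, DIV 13 or 15. Per-well synchrony index change analysed in negative direction against DMSO.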

[16] = biological target: Estrogen receptor (Homo sapiens) (UniProt P03372); test: CCTE_Deisenroth_AIME_384WELL_LUC_Active: CCTE's 384-well Estrogen Receptor Transactivation Assay with AIME metabolic competence (ERTA luciferase; metabolism positive), Deisenroth Lab (AID 2284030; active = hit-call score of the fitted dose curve at least 0.9, where 1 is the maximum)
In short: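 VM7Luc4E2 breast cells were given, for 24 hours, medium pre-incubated for 2 hours with parent chemical (0.002-200 uM, 10 concentrations) and alginate-encapsulated phenobarbital/beta-naphthoflavone-induced rat hepatic S9. Luciferase gain of signal was fitted against 17beta-estradiol; n=4 or more.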

Measured: AC50

Sequence of Estrogen receptor (Homo sapiens) (P03372 whole entry, looked up): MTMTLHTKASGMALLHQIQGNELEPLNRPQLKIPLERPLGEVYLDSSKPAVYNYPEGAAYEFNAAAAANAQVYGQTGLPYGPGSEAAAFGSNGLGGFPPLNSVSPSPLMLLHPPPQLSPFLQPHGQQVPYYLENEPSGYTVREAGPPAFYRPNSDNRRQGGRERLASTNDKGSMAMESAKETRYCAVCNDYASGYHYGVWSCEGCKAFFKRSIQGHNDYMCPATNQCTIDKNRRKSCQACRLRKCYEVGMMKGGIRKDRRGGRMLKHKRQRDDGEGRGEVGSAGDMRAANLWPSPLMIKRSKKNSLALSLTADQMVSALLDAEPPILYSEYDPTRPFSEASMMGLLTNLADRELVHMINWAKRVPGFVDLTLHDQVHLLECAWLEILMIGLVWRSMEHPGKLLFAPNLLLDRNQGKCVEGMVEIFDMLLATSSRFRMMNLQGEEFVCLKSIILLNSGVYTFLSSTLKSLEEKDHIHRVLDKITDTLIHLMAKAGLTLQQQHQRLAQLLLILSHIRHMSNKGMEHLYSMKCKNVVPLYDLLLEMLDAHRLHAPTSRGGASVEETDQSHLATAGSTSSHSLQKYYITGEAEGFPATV

Cc1ccc(-c2cc(C(F)(F)F)nn2-c2ccc(S(N)(=O)=O)cc2)cc1
active: [3] 6.46 µM | [6] 5 µM | [7] 20 µM | [14] 20 µM
not listed: [16]
inactive: all other assays above

c1ccc2occc2c1
inactive: all assays above

Cn1cnc2c1c(=O)[nH]c(=O)n2C
inactive: [1] | [2]

CC(C)c1cccc(C(C)C)c1NC(=O)NS(=O)(=O)c1cc(C(C)(C)O)co1
inactive: [1] | [2]

CCOCCOCCO
inactive: [1] | [2]

CN(C)C(=O)NC1(c2ccccc2)CCN(CC[C@@]2(c3ccc(F)c(F)c3)CN(C(=O)c3ccccc3)CCO2)CC1
active: [3] 4.34 µM | [12] 5 µM | [14] 20 µM
not listed: [16]
inactive: all other assays above

CC(=O)S[C@H](C(=O)N[C@H]1Cc2ccccc2[C@H]2CCC[C@@H](C(=O)O)N2C1=O)C(C)C
inactive: [1] | [2]

O=C(O)c1cccnc1
inactive: [1] | [2]

O=C(N[C@@H](c1ccccc1)[C@@H]1CCCCN1)c1cccc(C(F)(F)F)c1Cl
active: [3] 3.29 µM | [6] 7.65 µM | [7] 5 µM | [10] 5 µM | [11] 5 µM | [12] 9.12 µM | [13] 1.99 µM | [14] 9.13 µM | [15] 5 µM
inactive: [1] | [2] | [4] | [5] | [8] | [9]

C/C=C/c1ccc(OC)cc1
not listed: [16]
inactive: all other assays above

CCC(C)N(C)C(=O)c1cc2ccccc2c(-c2ccccc2Cl)n1 (centres undefined)
inactive: [1] | [2]

C/C=C/C=C/C(=O)O
inactive: [1] | [2]

CS(=O)(=O)c1ccc([C@@H](C[C@H]2CCC(=O)C2)C(=O)Nc2cnccn2)cc1Cl
inactive: [1] | [2]

C=CCc1ccc(OC)c(OC)c1
inactive: [1] | [2]

CCCC(=O)O
not listed: [16]
inactive: all other assays above
